In PubChem BioAssay (NCATS):
Records with an inconclusive call do not appear. Calls of active or inactive are those of the source. The call rests on the fitted dose curve; in most records, active means well fitted curve in the direction sought with a large enough effect; inconclusive means small, poorly fitted or top-dose-only effect, or another doubt; inactive means no such curve, though single readings can be large; an effect the other way counts as inactive or inconclusive.

What was measured:
[1] = Quantitative high throughput screen for delayed death inhibitors of the malarial parasite plastid, 96 hour incubation (AID 488745); further: nearly all actives have a fitted effect of over 70% in size; further: potency means the concentration at half of the fitted maximal effect
Procedure, shortened: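 Two-generation (96 h) exposure of luciferase-reporter P. falciparum in erythrocytes, 2% hematocrit, 0.1% parasitemia final, 37 C, 5% CO2, RPMI 1640 with 0.5% Albumax. Growth inhibition scored by reduced luminescence.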

[2] = Quantitative high throughput screen for delayed death inhibitors of the malarial parasite plastid, 48 hour incubation (AID 488752); further: nearly all actives have a fitted effect of over 65% in size
Procedure, shortened: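 Cultures: infected erythrocytes at final 2% hematocrit and 0.1% parasitemia in Albumax-supplemented RPMI. Parasites express integrated firefly luciferase. Incubation with compound lasts 48 h before luminescent detection of remaining reporter activity.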

[3] = target: Thioredoxin reductase 1, cytoplasmic (Rattus norvegicus) (UniProt O89049); test: qHTS Assay for Substrates of Mammalian Selenoprotein Thioredoxin Reductase 1 (TrxR1) (AID 488772);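 further: series mostly up to about 57 µM; a drop in NADPH fluorescence below the no-compound background marks a TrxR1 substrate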
Procedure, shortened: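 In this dual-purpose format, potential substrates are identified from the first fluorescence read after selenite addition, not from the 8-minute delta. Rat enzyme is preincubated with NADPH and then with compound at ~22 deg C.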

[4] = target: Thioredoxin reductase 1, cytoplasmic (Rattus norvegicus) (UniProt O89049); test: qHTS Assay for Inhibitors of Mammalian Selenoprotein Thioredoxin Reductase 1 (TrxR1) (AID 488773); settings: Potency: inhibition;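 further: drop in NADPH fluorescence over an 8 min run after selenite addition; series mostly up to about 57 µM; nearly all actives have a fitted effect of over 40% in size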
Procedure, shortened: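 Inhibition is scored from the loss of NADPH fluorescence between first and last reads of an 8-min kinetic run. Selenite (400 uM) was the substrate, added after 15 min compound preincubation at room temperature.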

[5] = target: M-phase phosphoprotein 8 (Homo sapiens) (UniProt Q99549); test: qHTS Validation Assay for Inhibitors for MPP8 Chromodomain Interactions with Methylated Histone Tails (AID 488949); further: nearly all actives have a fitted effect of over 55% in size; further: potency means the concentration at half of the fitted maximal effect
Procedure, shortened: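 MPP8 (50 nM) was preincubated with biotinylated H3(1-18)K9me3 peptide (50 nM) in PBS pH 7.4, 0.01% Tween-20 for 30 min at room temperature, then with compounds for 30 min; binding was detected by AlphaScreen.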

[6] = target: Chromobox protein homolog 1 (Homo sapiens) (UniProt P83916); test: qHTS Validation Assay for Inhibitors of HP1-beta Chromodomain Interactions with Methylated Histone Tails (AID 488953); further: nearly all actives have a fitted effect of over 50% in size; further: potency means the concentration at half of the fitted maximal effect
Procedure, shortened: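 Compounds pinned into a preassembled complex of HP1-beta and trimethyl-K9 histone H3(1-18) biotin peptide (50 nM each; PBS pH 7.4, 0.01% Tween-20). After 30 min, bead-based AlphaScreen detection followed.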

[7] = target: Methanococcus maripaludis chaperonin (MmCpn) (UniProt Q6LX38); test: High-Throughput Screening for Modulators of Cytosolic Chaperonin Activity: MmCpn Primary Screen (AID 488978);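 further: 50 nM MmCpn enzyme hydrolysing 30 µM ATP at 37 °C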
Procedure, shortened: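 MmCpn (50 nM final) was preincubated with compound 5 min at RT, then 30 uM ATP (final) was added and the reaction ran 10 min at 37C. ADP produced was detected by Transcreener HTRF (ex 320 nm; em 590/665 nm).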

[8] = target: Transient receptor potential cation channel subfamily V member 1 (Homo sapiens) (UniProt Q8NER1); test: HTS Assay for Compounds that Act as Enhancers of the Vanilloid Receptor 1 (AID 488979)
Procedure, shortened: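 TRPV1 cells loaded with Fluo-8 calcium dye; compound added and Ca2+ signal (ex 480/em 520 nm) followed 3 min, then capsaicin at EC20 added and read 2 more min to detect enhancement.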

[9] = target: Thyrotropin receptor (Homo sapiens) (UniProt P16473); test: qHTS Assay for Antagonists of the Thyroid Stimulating Hormone Receptor (AID 488980); further: series mostly up to about 58 µM
Procedure, shortened: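 HEK293 cells transfected with human TSHR, suspended in HEPES-buffered HBSS with 70 uM RO 20-1724, were treated with compounds plus TSH at EC80 (4 nM final). cAMP was measured by competitive HTRF (cryptate anti-cAMP antibody, cAMP-d2 acceptor).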

[10] = target: D(1A) dopamine receptor (Homo sapiens) (UniProt P21728); test: HTS Assay for Allosteric Agonists of the Human D1 Dopamine Receptor: Primary Screen for Agonists (AID 488981)
Procedure, shortened: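 Tetracycline-induced HEK293 Trex D1 cells with forced coupling to calcium, loaded with no-wash calcium dye; kinetic fluorescence read 180 s after compound addition for agonism, then a further 180 s after an EC20 dopamine challenge for potentiation.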

Measured: Potency

Chain of Thyrotropin receptor (Homo sapiens) (P16473 whole entry, looked up): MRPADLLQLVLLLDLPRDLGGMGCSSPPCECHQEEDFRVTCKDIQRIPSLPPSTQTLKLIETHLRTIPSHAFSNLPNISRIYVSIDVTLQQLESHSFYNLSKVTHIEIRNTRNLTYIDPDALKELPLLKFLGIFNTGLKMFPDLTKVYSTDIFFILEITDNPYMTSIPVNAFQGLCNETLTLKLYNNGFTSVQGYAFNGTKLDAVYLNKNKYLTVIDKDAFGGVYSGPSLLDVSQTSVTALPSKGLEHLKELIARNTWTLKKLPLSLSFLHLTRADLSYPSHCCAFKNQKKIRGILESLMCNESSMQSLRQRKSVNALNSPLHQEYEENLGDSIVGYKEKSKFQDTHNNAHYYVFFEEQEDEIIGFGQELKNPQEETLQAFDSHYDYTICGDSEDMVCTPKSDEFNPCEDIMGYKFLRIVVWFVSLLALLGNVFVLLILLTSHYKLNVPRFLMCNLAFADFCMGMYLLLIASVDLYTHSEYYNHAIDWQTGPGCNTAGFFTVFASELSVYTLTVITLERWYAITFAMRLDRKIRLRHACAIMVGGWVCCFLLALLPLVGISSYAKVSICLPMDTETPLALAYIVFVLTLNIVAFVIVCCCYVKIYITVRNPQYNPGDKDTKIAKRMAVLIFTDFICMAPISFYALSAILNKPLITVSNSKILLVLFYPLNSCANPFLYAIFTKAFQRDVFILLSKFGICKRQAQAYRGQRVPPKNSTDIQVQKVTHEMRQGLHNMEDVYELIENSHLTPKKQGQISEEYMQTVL
Chain of M-phase phosphoprotein 8 (Homo sapiens) (Q99549 whole entry, looked up): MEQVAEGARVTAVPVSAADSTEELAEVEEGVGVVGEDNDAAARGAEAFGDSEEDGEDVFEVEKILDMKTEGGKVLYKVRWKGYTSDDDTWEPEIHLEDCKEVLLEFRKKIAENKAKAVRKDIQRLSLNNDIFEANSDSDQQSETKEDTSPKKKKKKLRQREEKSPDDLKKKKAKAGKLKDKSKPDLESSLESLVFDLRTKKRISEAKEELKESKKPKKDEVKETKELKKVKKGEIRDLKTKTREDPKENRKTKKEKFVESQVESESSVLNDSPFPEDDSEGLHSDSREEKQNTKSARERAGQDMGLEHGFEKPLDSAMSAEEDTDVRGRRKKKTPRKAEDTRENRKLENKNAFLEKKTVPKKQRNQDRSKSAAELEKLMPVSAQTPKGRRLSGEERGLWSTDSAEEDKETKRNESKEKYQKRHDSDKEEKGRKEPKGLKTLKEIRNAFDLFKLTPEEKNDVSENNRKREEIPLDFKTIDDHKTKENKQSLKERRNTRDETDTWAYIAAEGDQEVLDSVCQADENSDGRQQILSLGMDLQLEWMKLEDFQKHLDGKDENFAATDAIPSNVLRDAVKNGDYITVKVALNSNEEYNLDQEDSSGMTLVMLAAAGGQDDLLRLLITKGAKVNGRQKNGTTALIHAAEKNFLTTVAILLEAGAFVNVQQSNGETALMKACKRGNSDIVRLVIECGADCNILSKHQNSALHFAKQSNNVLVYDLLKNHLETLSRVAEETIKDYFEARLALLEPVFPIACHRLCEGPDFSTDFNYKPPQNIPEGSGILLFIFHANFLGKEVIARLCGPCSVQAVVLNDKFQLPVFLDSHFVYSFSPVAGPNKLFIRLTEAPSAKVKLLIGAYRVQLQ
Chain of Chromobox protein homolog 1 (Homo sapiens) (P83916 whole entry, looked up): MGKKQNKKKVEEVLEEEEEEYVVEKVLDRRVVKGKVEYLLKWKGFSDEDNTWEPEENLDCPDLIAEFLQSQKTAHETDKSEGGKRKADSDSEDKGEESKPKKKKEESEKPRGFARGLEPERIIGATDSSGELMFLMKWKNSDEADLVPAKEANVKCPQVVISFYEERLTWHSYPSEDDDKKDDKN
Chain of Thioredoxin reductase 1, cytoplasmic (Rattus norvegicus) (O89049 whole entry, looked up): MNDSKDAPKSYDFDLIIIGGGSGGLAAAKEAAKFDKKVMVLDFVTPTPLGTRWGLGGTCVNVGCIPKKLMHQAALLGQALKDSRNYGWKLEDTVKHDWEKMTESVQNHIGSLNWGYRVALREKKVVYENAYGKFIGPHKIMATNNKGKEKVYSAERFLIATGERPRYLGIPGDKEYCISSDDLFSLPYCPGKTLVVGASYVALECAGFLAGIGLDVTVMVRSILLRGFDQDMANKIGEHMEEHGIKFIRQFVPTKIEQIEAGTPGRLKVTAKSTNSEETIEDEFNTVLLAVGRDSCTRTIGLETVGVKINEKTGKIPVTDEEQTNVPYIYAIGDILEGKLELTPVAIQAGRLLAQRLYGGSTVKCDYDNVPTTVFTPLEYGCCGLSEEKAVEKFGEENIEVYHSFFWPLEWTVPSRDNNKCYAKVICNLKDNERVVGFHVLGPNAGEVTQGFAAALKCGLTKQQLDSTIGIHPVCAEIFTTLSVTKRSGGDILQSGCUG
Chain of Transient receptor potential cation channel subfamily V member 1 (Homo sapiens) (Q8NER1 whole entry, looked up): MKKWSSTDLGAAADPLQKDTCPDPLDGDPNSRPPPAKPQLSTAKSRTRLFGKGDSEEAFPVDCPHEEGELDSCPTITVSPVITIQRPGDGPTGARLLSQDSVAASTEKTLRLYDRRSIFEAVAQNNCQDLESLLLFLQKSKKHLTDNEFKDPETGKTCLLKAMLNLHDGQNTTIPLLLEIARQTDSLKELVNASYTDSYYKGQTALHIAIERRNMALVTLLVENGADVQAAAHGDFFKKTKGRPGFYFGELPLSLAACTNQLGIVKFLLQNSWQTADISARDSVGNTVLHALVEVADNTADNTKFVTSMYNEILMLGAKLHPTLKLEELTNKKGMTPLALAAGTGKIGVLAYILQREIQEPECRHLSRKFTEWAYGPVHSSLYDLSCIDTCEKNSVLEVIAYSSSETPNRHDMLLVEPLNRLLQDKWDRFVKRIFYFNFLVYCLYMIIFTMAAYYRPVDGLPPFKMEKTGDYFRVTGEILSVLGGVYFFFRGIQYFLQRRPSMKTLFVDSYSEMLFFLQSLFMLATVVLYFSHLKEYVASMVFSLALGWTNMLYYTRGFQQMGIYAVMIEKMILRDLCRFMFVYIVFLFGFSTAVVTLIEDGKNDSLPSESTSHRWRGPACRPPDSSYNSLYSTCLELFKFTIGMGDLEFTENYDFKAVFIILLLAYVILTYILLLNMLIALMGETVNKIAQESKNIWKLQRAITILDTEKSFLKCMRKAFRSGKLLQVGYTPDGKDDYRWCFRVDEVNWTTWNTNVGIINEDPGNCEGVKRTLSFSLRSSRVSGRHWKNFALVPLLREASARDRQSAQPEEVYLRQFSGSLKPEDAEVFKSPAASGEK
Chain of Methanococcus maripaludis chaperonin (MmCpn) (Q6LX38 1-543): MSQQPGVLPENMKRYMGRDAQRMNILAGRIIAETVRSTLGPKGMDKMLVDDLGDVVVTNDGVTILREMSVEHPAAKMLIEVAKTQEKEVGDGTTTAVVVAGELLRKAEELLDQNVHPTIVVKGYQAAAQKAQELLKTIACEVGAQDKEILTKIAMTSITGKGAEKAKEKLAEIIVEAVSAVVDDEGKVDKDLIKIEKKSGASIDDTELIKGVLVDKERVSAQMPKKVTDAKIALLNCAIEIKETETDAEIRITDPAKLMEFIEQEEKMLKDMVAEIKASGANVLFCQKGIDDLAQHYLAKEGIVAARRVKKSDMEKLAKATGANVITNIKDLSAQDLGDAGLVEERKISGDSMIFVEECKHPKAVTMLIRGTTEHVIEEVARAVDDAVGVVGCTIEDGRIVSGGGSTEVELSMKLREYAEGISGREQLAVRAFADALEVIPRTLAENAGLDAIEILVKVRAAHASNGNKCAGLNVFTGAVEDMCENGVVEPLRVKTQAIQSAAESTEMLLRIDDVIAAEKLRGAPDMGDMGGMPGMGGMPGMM
Chain of D(1A) dopamine receptor (Homo sapiens) (P21728 whole entry, looked up): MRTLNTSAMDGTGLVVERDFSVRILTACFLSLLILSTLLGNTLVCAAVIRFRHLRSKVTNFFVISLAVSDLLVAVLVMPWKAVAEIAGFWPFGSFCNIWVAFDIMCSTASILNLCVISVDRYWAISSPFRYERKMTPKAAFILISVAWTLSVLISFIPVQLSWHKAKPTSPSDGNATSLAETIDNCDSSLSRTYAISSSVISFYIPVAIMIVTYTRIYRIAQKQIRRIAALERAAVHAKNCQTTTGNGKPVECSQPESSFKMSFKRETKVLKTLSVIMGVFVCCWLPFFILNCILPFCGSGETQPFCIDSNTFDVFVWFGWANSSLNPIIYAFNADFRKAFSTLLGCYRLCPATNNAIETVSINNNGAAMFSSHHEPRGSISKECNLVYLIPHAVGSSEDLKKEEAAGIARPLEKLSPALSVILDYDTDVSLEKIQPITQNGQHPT

O=C1NCC2(CCN(CCc3ccccc3)CC2)O1
inactive: all assays above

CCN(CC)CCNC(=O)c1ccc(N)cc1
not listed: [8]
inactive: all other assays above

COc1ccccc1N1CCN(CCCNc2cc(=O)n(C)c(=O)n2C)CC1
not listed: [1] | [4]
inactive: all other assays above

CC(C)(C)c1ccc(C(O)CCCN2CCC(C(O)(c3ccccc3)c3ccccc3)CC2)cc1 (stereo unspecified)
not listed: [5] | [6]
inactive: all other assays above

CC(=O)CCCCn1c(=O)c2c(ncn2C)n(C)c1=O
inactive: all assays above

CCN(CC)CCOC(=O)c1ccc(N)cc1
inactive: all assays above

COc1ccc(Cc2nccc3cc(OC)c(OC)cc23)cc1OC
inactive: [3] | [7] | [10]

COC(=O)[C@@H]1[C@H]2C[C@H]3c4[nH]c5ccccc5c4CCN3C[C@@H]2CC[C@@H]1O
inactive: all assays above

CC(=O)N[C@@H](CS)C(=O)O
inactive: all assays above

CCN1CCC[C@H]1CNC(=O)c1cc(S(N)(=O)=O)ccc1OC
inactive: all assays above

Clc1ccc(Cn2c(CN3CCCC3)nc3ccccc32)cc1
not listed: [1] | [6]
inactive: all other assays above

CC/C(=C(\c1ccccc1)c1ccc(OCCN(C)C)cc1)c1ccccc1
active: [1] 13.1 µM | [5] 17.8 µM | [6] 35.5 µM
not listed: [2] | [10]
inactive: all other assays above

CCN(CC)C(=O)c1ccc(O)c(OC)c1
inactive: all assays above

O=C1NC(=O)C(c2ccccc2)(c2ccccc2)N1
inactive: all assays above

Cc1cccc(C)c1OCC(C)N (stereo unspecified)
inactive: all assays above

C[N+](C)(C)CC(=O)O
inactive: [3] | [4] | [7] | [10]

CC(C)NCC(O)COc1cccc2[nH]ccc12 (stereo unspecified)
not listed: [5] | [6]
inactive: all other assays above
